From PubChem BioAssay
Unmarked numbers belong to inactive results. For some of these results: Results with a measured potency or affinity are listed apart. Active and inactive are the calls of the source. Unless noted, how the calls were made is not given here.

Key:
[1] = antimalarial activity against Dd2 strain (AID 2302;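 active means growth inhibition above 50% at the single 2 µM test dose, taken to imply half-maximal potency below 2 µM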;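 further: 0% = DMSO untreated growth and 100% = chloroquine plus artemisinin killed control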); conditions: P. falciparum Dd2 in RBCs, LDH growth readout, 72 h; at 2 µM; active compounds read high
[2] = human hepatoma cell viability loss – ATP luminescence, cytotoxicity control for P. falciparum antimalarial project, primary screen (AID 2303;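 active means inhibition above 50%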;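 further: 0% = DMSO wells and 100% = digitonin-killed cells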); conditions: HepG2 viability, 24-48 h, at 10 µM, active compounds read high
[3] = target: L-lactate dehydrogenase (Plasmodium falciparum (isolate CDC / Honduras)) (UniProt Q27743); assay: PfLDH activity inhibition – cell lysate, 3D7 strain, counter-screen for P. falciparum growth inhibition project (AID 2304);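 further: 0% = vehicle and 100% = reference inhibitor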; conditions: P. falciparum 3D7 crude extract, LDH APAD/NBT absorbance; at 2 µM; active compounds read high
[4] = inhibition of 3D7 malaria parasite growth – strain 3D7 (AID 2306);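 further: 0% = DMSO wells and 100% = chloroquine plus artemisinin control wells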; conditions: P. falciparum 3D7 erythrocytic growth, LDH absorbance, 72 h; at 2 µM; active compounds read high
[5] = target: Calcium-dependent protein kinase 1 (Plasmodium falciparum (isolate 3D7)) (UniProt P62344); assay: PfCDPK1 kinase inhibitors, biochemical, TCAMS library (AID 1159585; cut-off not given, nearly all actives have IC50 up to about 0.98 µM;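 further: inhibitors leave more ATP so luminescence rises with inhibition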); conditions: recombinant PfCDPK1, Kinase-Glo ATP depletion luminescence
[6] = target: Plasmodium falciparum protein kinase 6 (PK6, PF3D7_1337100) (UniProt Q8IDW1); assay: PfPK6 kinase inhibitors, biochemical, TCAMS library (AID 1159586); conditions: recombinant PfPK6, Kinase-Glo ATP depletion luminescence
[7] = target: Protein kinase 7 (PK7), Plasmodium falciparum 3D7 (PF3D7_0213400) (UniProt Q7YTF7); assay: inhibition of Plasmodium PK7 catalytic activity – biochemical, TCAMS antimalarial set, Kinase-Glo luminescence (AID 1159587); conditions: recombinant PfPK7, Kinase-Glo ATP depletion luminescence
[8] = target: Calcium-dependent protein kinase 4 (Plasmodium falciparum (isolate 3D7)) (UniProt Q8IBS5); assay: PfCDPK4 kinase inhibitors, biochemical, TCAMS library (AID 1159588; cut-off not given, nearly all actives have IC50 up to about 0.91 µM); conditions: recombinant PfCDPK4, Kinase-Glo ATP depletion luminescence
Sequence of Calcium-dependent protein kinase 4 (Plasmodium falciparum (isolate 3D7)) (Q8IBS5 whole entry, looked up): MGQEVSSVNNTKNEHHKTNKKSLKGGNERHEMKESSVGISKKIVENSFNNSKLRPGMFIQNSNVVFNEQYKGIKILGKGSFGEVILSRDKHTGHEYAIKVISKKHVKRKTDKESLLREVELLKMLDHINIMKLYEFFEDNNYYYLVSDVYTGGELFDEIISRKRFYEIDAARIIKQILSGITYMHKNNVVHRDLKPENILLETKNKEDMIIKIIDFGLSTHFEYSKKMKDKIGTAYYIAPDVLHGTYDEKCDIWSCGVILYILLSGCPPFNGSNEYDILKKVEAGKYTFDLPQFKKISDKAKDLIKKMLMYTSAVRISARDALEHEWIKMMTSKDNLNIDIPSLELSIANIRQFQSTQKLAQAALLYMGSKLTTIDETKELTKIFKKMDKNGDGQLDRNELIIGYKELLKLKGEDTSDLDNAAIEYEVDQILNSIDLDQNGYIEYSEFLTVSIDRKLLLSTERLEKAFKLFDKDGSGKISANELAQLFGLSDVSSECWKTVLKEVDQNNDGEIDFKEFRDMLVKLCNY

Sequence of Protein kinase 7 (PK7), Plasmodium falciparum 3D7 (PF3D7_0213400) (Q7YTF7 1-343): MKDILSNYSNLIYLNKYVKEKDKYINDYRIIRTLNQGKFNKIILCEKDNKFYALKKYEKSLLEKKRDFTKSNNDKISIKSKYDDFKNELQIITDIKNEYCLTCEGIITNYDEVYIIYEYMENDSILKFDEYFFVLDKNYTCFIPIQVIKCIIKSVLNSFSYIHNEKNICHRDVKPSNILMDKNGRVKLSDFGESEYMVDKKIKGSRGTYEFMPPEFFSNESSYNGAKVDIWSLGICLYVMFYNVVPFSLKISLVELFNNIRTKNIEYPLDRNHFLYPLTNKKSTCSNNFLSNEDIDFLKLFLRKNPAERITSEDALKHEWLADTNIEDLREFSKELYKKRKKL
Sequence of L-lactate dehydrogenase (Plasmodium falciparum (isolate CDC / Honduras)) (Q27743 whole entry, looked up): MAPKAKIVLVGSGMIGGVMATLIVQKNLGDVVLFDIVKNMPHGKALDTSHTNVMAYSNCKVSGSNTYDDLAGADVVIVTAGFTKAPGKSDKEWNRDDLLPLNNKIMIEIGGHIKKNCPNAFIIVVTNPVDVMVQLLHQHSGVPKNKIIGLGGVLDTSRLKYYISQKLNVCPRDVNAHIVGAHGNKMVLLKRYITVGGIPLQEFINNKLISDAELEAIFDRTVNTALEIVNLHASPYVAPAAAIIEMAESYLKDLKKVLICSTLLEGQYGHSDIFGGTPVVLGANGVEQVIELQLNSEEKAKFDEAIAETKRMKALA
Sequence of Calcium-dependent protein kinase 1 (Plasmodium falciparum (isolate 3D7)) (P62344 whole entry, looked up): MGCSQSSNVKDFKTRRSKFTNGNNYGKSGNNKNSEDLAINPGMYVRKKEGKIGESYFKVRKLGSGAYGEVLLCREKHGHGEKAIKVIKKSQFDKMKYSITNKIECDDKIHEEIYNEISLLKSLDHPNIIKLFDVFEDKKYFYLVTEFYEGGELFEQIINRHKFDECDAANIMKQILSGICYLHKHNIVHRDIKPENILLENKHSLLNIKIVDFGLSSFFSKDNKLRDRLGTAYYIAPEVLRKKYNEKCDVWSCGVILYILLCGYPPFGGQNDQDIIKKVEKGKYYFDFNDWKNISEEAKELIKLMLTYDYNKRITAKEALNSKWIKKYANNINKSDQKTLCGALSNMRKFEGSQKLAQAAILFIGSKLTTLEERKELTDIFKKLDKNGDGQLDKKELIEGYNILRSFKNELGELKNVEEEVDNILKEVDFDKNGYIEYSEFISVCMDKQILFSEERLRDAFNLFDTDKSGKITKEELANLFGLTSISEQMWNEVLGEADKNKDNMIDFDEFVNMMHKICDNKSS
Sequence of Plasmodium falciparum protein kinase 6 (PK6, PF3D7_1337100) (Q8IDW1 1-305): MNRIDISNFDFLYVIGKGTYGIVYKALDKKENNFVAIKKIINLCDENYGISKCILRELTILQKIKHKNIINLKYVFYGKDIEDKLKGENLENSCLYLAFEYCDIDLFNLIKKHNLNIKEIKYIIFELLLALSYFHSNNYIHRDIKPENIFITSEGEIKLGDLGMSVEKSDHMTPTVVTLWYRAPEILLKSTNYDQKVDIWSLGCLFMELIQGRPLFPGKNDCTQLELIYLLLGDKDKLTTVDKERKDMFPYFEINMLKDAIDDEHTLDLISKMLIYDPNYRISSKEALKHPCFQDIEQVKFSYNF

SMILES | growth inhibition [1] | inhibition [2] | inhibition [3] | growth inhibition [4] | outcome [5] | outcome [6] | outcome [7] | outcome [8]
Cn1cncc1C(=O)Nc1cccc(-c2ccc(-c3nc4ccccc4[nH]3)s2)c1 | 25% | -3% | -3% | 102% (active) | inactive | inactive | inactive | inactive
Cc1cc(N[C@@H](Cc2ccccc2)C(=O)NCCc2ccccc2)nc(NCCc2ccccc2)n1 | 57% (active) | -4% | -2% | 100% (active) | inactive | inactive | inactive | inactive
COc1cccc(C(=O)NCc2cccs2)c1Oc1ccccc1 | 4% | -6% | -4% | 98% (active) | inactive | inactive | inactive | inactive
COc1ccc(/C=C/C(=O)Nc2ccc(-c3ccncc3)cc2)cc1CCCN(C)C | 86% (active) | 3% | 1% | 102% (active) | inactive | inactive | inactive | inactive
COc1ccc(-c2cnc3ccc(NCc4ccc(S(N)(=O)=O)cc4)nn23)cc1 | 99% (active) | 19% | -2% | 96% (active) | inactive | inactive | inactive | inactive
Cc1cc(-c2ccc(CNCc3ccc(F)cc3)cc2)ccc1S(=O)(=O)NCCN1CCCC1 | 41% | 95% (active) | -1% | 100% (active) | inactive | inactive | inactive | inactive
Cn1c(N)c(N=O)c(=O)[nH]c1=O | 82% (active) | 58% (active) | 0% | 97% (active) | inactive | inactive | inactive | inactive
COc1ccc(CN(C)CCCOc2ccc(NC(=O)c3cccc4c(=O)c5cccc(C)c5[nH]c34)cc2)cc1OC | 62% (active) | 3% | 1% | 96% (active) | inactive | inactive | inactive | inactive
CCc1ccc(CNCC(CCNc2cc(=O)c3ccccc3[nH]2)NCc2cc(Br)cc(Br)c2)o1 (stereo not given) | 92% (active) | -11% | 1% | 100% (active) | inactive | inactive | inactive | inactive
Cc1cccc(CN2CCN(c3ncc(C(=O)NC4CC4)cc3Cl)CC2)c1 | 73% (active) | 2% | -4% | 84% (active) | inactive | inactive | inactive | inactive
Cc1cccc2[nH]c(-c3ccc(-c4cccc(CNCCCN5CCCC5=O)c4)s3)nc12 | 26% | 14% | -9% | 101% (active) | inactive | inactive | inactive | inactive
Cc1cccc2[nH]c(-c3cccc(-c4ccc(NC(=O)C5CC(=O)Nc6ccccc65)cc4)c3)nc12 (stereo not given) | 56% (active) | 15% | 3% | 87% (active) | inactive | inactive | inactive | inactive
O=C1CCCN1CCCNCc1ccc(-c2cccc(-c3nc4ccccc4[nH]3)c2)cc1 | 0% | 19% | -5% | 96% (active) | inactive | inactive | inactive | inactive
O=C(Nc1cncc(NC(=O)c2ccc(Cl)c(Cl)c2)c1)c1ccc(Cl)c(Cl)c1 | 70% (active) | 12% | 0% | 101% (active) | inactive | inactive | inactive | inactive
COc1cc(NC(=O)/C=C/c2ccccc2OC(F)(F)F)cc(OCCN2CCC(O)(c3ccccc3)CC2)c1 | 50% (active) | 61% (active) | 2% | 102% (active) | inactive | inactive | inactive | inactive
Cc1ccc(Cn2ncc(N3CCCNCC3)c(Cl)c2=O)cc1NC(=O)Nc1ccc(-c2ccccc2)cc1 | 38% | 55% (active) | 1% | 101% (active) | inactive | inactive | inactive | inactive
Cc1ccc(S(=O)(=O)N2CCN(C(=O)c3cc(-c4cccs4)[nH]n3)CC2)c(C)c1 | 81% (active) | -1% | -1% | 85% (active) | inactive | inactive | inactive | inactive
COc1ccccc1-c1cccc(-c2cccc(NC(=O)c3ccc([N+](=O)[O-])o3)c2)n1 | 59% (active) | 78% (active) | -1% | 97% (active) | inactive | inactive | inactive | inactive
N#Cc1cccc(C(=O)Nc2ccc(-c3cccc(CN4CCCC4)c3)cc2)c1 | 79% (active) | 15% | 2% | 101% (active) | inactive | inactive | inactive | inactive
Cc1c(C2CCN(CCCCNC(=O)c3ccc(-c4ccc(C#N)cc4)cc3)CC2)c2ccccc2n1CCO | 99% (active) | 28% | 1% | 96% (active) | inactive | inactive | inactive | inactive
